Among the data in PubChem BioAssay (NCI) are growth values, retold here.

The structures appear in SMILES notation. The panel holds about 83,000 compounds, 20% with a hit somewhere; the sample as a whole holds those more often.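 Growth was measured after 48 h exposure to one concentration of compound in 96-well plates. Values under 10 count as active.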 A number with no mark means an inactive call. The source made the active and inactive calls.

Test in all cases: NCI-60 one-dose screen, 48 h (100 = growth as untreated, 0 = no growth, -100 = all killed)
One test concerns MALME-3M melanoma. The following applies: 10 µM unless noted.
The next test relates to RXF 393 renal. The note with it: 10 µM unless noted.
The subject of the next test is SF-295 CNS. The following applies: 10 µM unless noted.
The subject of the next test is UACC-257 melanoma. The following applies: 10 µM unless noted.
Another test concerns HCT-15 colon. The note with it: 10 µM.
Another test deals with UACC-62 melanoma. The note with it: 10 µM unless noted.
The subject of the next test is LOX IMVI melanoma. The note with it: 10 µM unless noted.
A further test relates to SK-MEL-2 melanoma. The note with it: 10 µM unless noted.
The next test deals with TK-10 renal. The note with it: 10 µM unless noted.
The next test has as its system ACHN renal. The note with it: 10 µM unless noted.
The next test concerns A498 renal. The following applies: 10 µM unless noted.
The next test concerns OVCAR-8 ovarian. The following applies: 10 µM unless noted.
The subject of another test is OVCAR-4 ovarian. The note with it: 10 µM unless noted.
The next test deals with NCI/ADR-RES ovarian. The following applies: 10 µM unless noted.
In a further test the test system is T-47D breast. The following applies: 10 µM unless noted.
For a further test, the system named is BT-549 breast. The note with it: 10 µM.
The subject of the next test is HCC-2998 colon. The note with it: 10 µM unless noted.
The next test deals with K-562 leukemia. The note with it: 10 µM unless noted.
A further test relates to MOLT-4 leukemia. The note with it: 10 µM.
The next test relates to HL-60(TB) leukemia. The following applies: 10 µM unless noted.

Consider `C=CCc1ccc(OC(=O)Cc2ccccc2)c(OC)c1`, for which the growth was 86.8% in the test on MALME-3M melanoma; 110% in the test on RXF 393 renal; 95.7% with SF-295 CNS; 120% with UACC-257 melanoma; 103% in the test with HCT-15 colon; 114% in the test with UACC-62 melanoma. Moreover, the growth was 93.6% with LOX IMVI melanoma; 80.6% in the test on SK-MEL-2 melanoma; 110% with TK-10 renal; 110% with ACHN renal; 97.4% with A498 renal; 109% in the test on OVCAR-8 ovarian. Also, the growth is 102% in the test with OVCAR-4 ovarian; 105% in the test on NCI/ADR-RES ovarian; 106% with T-47D breast; 106% with BT-549 breast; 95.8% with HCC-2998 colon.

With `C1CN1c1nc(N2CC2)nc(N2CC2)n1`, the growth in the test on K-562 leukemia was 26.4%; in the test on MALME-3M melanoma it was 49.7%; with RXF 393 renal, 39%; in the test on SF-295 CNS, 14.2%; in the test on UACC-257 melanoma it was 43.7%; in the test with HCT-15 colon, 23.8%. Further, the growth is 41.1% in the test with UACC-62 melanoma; 17% with LOX IMVI melanoma; 76.9% in the test with SK-MEL-2 melanoma; 78.3% with TK-10 renal; -29.7% (active) in the test on ACHN renal; 57.9% in the test with A498 renal. Moreover, the growth was 10.5% in the test on MOLT-4 leukemia; 44.6% with OVCAR-4 ovarian; 36.8% in the test with NCI/ADR-RES ovarian; 26.7% in the test on T-47D breast; 46.1% in the test with BT-549 breast; 49.7% in the test with HCC-2998 colon.

As to `CCC(C)[C@H]1O[C@]2(C=C[C@@H]1C)C[C@@H]1C[C@@H](C/C=C(\C)[C@@H](OC3C[C@H](OC)C(O[C@H]4C[C@H](OC)[C@@H](O)[C@H](C)O4)[C@H](C)O3)[C@@H](C)/C=C/C=C3\CO[C@@H]4[C@H](O)C(C)=C[C@@H](C(=O)O1)[C@]34O)O2` (some centres undefined), the growth with SF-295 CNS was -41.9% (active); in the test with UACC-257 melanoma it was -17.1% (active); in the test on HCT-15 colon it was -20.2% (active); with UACC-62 melanoma it was -35% (active); in the test on LOX IMVI melanoma it was -93.1% (active); in the test on SK-MEL-2 melanoma, -57.2% (active). Moreover, the growth in the test on TK-10 renal was 13.7%; in the test on ACHN renal, -95.1% (active); in the test on A498 renal, -24.9% (active); in the test on HL-60(TB) leukemia it was -26.2% (active); with MOLT-4 leukemia it was -26.6% (active); in the test on OVCAR-8 ovarian it was 12.5%. Further, the growth in the test on OVCAR-4 ovarian is 16.4%; with NCI/ADR-RES ovarian it was 7.16% (active); in the test with T-47D breast, 0.0336% (active); with BT-549 breast, -39.1% (active); with HCC-2998 colon, -49% (active).

Turning to `O=C(CCCN1CCC2(CC1)C(=O)NCN2c1ccc(F)cc1)c1ccc(F)cc1`, the growth with K-562 leukemia is 113%; with MALME-3M melanoma it was 94.7%; in the test on RXF 393 renal, 102%; in the test on SF-295 CNS, 180%; with UACC-257 melanoma, 104%; with HCT-15 colon, 105%. Further, the growth in the test with UACC-62 melanoma is 90.5%; in the test on LOX IMVI melanoma, 106%; in the test with SK-MEL-2 melanoma, 84.9%; with TK-10 renal it was 102%; in the test on ACHN renal, 108%; in the test on A498 renal, 106%. Further, the growth in the test with HL-60(TB) leukemia is 100%; in the test on MOLT-4 leukemia, 103%; with OVCAR-8 ovarian, 97.8%; with OVCAR-4 ovarian, 108%; in the test on NCI/ADR-RES ovarian it was 97.9%; in the test on T-47D breast it was 102%. Also, the values for the growth with BT-549 breast and in the test with HCC-2998 colon were 97.3% and 100%, respectively.

As for `[N-]=[N+]=NC(C(=O)O)c1ccccc1` (centres undefined), the growth is 94.3% in the test with K-562 leukemia; 106% in the test on MALME-3M melanoma; 140% in the test on RXF 393 renal; 102% with SF-295 CNS; 98.3% in the test on UACC-257 melanoma; 101% in the test on HCT-15 colon. Moreover, the growth was 117% with UACC-62 melanoma; 100% in the test on LOX IMVI melanoma; 99.5% in the test with SK-MEL-2 melanoma; 106% in the test with TK-10 renal; 100% with ACHN renal; 101% in the test on A498 renal. Further, the growth is 89.4% in the test on HL-60(TB) leukemia; 87.4% in the test with MOLT-4 leukemia; 100% with OVCAR-8 ovarian; 107% in the test with NCI/ADR-RES ovarian; 103% in the test with T-47D breast; 114% in the test with BT-549 breast. Besides, in the test with HCC-2998 colon, the growth is 96.9%.

In the case of `COC(=O)C1CC2c3ccccc3C1c1ccccc12` (centres undefined), the growth was 102% in the test on K-562 leukemia; 90.6% with MALME-3M melanoma; 94.6% with RXF 393 renal; 87.3% in the test with SF-295 CNS; 97.8% in the test with UACC-257 melanoma; 91.2% in the test with HCT-15 colon. Moreover, the growth in the test with UACC-62 melanoma was 103%; in the test on LOX IMVI melanoma, 94.7%; in the test with SK-MEL-2 melanoma it was 103%; in the test on TK-10 renal, 107%; with ACHN renal it was 97.9%; in the test on A498 renal, 98.4%. Moreover, the growth in the test on HL-60(TB) leukemia was 108%; in the test on MOLT-4 leukemia, 97.3%; in the test on OVCAR-8 ovarian, 101%; in the test on OVCAR-4 ovarian, 106%; in the test on NCI/ADR-RES ovarian, 105%; with T-47D breast it was 102%. In addition, the growth with BT-549 breast was 120%; with HCC-2998 colon, 107%.

As to `CCOC(=O)c1cnc(SCc2ccc(Cl)c(Cl)c2)nc1N1CC1`, the growth in the test on K-562 leukemia is 21.4%; in the test on MALME-3M melanoma it was 68.6%; in the test on RXF 393 renal it was 66.6%; in the test on SF-295 CNS, 39.1%; with UACC-257 melanoma it was 79%; with HCT-15 colon, 33.7%. Besides, the growth in the test with UACC-62 melanoma is 51.1%; in the test on LOX IMVI melanoma, 23.7%; in the test on SK-MEL-2 melanoma it was 66.2%; with TK-10 renal, 71.9%; in the test with ACHN renal, 44.1%; in the test on A498 renal it was 44.3%. The growth in the test with HL-60(TB) leukemia was 56.8%; with MOLT-4 leukemia, 24.5%; with OVCAR-8 ovarian, 51.6%; in the test on OVCAR-4 ovarian it was 53.6%; in the test with NCI/ADR-RES ovarian it was 25.2%; with T-47D breast it was 58.6%. Also, the growth in the test on BT-549 breast was 52.6%; in the test on HCC-2998 colon, 51.9%.

`CC(/C=N/N=C(N)N)=N\N=C(N)N`: the growth with K-562 leukemia is 56.1%; in the test with MALME-3M melanoma, 126%; in the test on SF-295 CNS, 85.5%; with HCT-15 colon, 100%; in the test with UACC-62 melanoma, 86.7%; with LOX IMVI melanoma, 67%. Moreover, the growth was -5.97% (active) in the test with SK-MEL-2 melanoma; 62% in the test on TK-10 renal; 80.9% in the test on ACHN renal; 83.9% in the test on A498 renal; 77.6% in the test with HL-60(TB) leukemia; 98.6% with MOLT-4 leukemia. The growth with OVCAR-8 ovarian is 58.4%; in the test on OVCAR-4 ovarian, 66.3%; with NCI/ADR-RES ovarian, 24.9%; in the test on T-47D breast, 40.8%; in the test with HCC-2998 colon, -62.9% (active).

Consider `Cc1cc(NC(=O)CCc2ccc(N3C(N)=NC(N)=NC3(C)C)cc2)ccc1S(=O)(=O)F`, for which the growth is 22.8% in the test on K-562 leukemia; 32.3% in the test with MALME-3M melanoma; 5.44% (active) with SF-295 CNS; 60.1% in the test with HCT-15 colon; 22.6% with UACC-62 melanoma; 18.1% in the test with LOX IMVI melanoma. The growth is -21.1% (active) in the test on SK-MEL-2 melanoma; 14.1% in the test with TK-10 renal; 70.9% in the test with ACHN renal; 59.8% in the test with A498 renal; 13.3% with HL-60(TB) leukemia; 21.6% in the test on MOLT-4 leukemia. Further, the growth with OVCAR-8 ovarian is 40.9%; in the test on OVCAR-4 ovarian, 62.1%; with NCI/ADR-RES ovarian, 19.2%; with T-47D breast, 75.1%.
